# According to publication PMC7862700, “An all-to-all approach to the identification of sequence-specific readers for epigenetic DNA modifications on cytosine”:
# How the values were obtained:
# Experiment in all cases: DAPPL (digital affinity profiling via proximity ligation, sequencing); 10 mM Tris-HCl pH 7.5, 50 mM NaCl, 1 mM DTT, 4% glycerol, room temperature, 30 min; GST-TFs on glutathione beads, 16-mer random dsDNA library, 0.1% formaldehyde crosslink after washing; high values mean tight binding
# FEV = target: T1, FEV (Homo sapiens, UniProt Q99581 1-238); details: protein: recombinant; tags: N-terminal GST; dsDNA, one strand shown
# T1 sequence: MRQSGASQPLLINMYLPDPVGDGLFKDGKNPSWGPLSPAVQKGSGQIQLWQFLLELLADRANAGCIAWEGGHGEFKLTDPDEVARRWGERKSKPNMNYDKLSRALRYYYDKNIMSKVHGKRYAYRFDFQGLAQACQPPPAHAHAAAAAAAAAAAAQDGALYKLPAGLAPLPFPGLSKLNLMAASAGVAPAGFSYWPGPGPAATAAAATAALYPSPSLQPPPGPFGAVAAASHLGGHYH
# In short: (§1)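 Beads coated with glutathione captured GST-fused human transcription factors that had been expressed in yeast, and the factors were then given DNA barcodes and pooled with a tag-only sample. The pools were incubated with 200 nmole of a random double-stranded 16-mer DNA library in Tris/NaCl/DTT/glycerol buffer for 30 min at room temperature, washed, crosslinked with 0.1% formaldehyde and proximity-ligated with BsaI/T4 ligase at 37 °C for 1 h. PCR amplification and Illumina NextSeq500 sequencing came last. Binding signal is each hexamer's read frequency for a factor divided by its frequency for the tag-only sample.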
# ETV5 = ETV5 (Homo sapiens, UniProt P41161 1-510); details: protein: recombinant; tags: N-terminal GST; dsDNA, one strand shown
# Chain of ETV5 (P41161 whole entry): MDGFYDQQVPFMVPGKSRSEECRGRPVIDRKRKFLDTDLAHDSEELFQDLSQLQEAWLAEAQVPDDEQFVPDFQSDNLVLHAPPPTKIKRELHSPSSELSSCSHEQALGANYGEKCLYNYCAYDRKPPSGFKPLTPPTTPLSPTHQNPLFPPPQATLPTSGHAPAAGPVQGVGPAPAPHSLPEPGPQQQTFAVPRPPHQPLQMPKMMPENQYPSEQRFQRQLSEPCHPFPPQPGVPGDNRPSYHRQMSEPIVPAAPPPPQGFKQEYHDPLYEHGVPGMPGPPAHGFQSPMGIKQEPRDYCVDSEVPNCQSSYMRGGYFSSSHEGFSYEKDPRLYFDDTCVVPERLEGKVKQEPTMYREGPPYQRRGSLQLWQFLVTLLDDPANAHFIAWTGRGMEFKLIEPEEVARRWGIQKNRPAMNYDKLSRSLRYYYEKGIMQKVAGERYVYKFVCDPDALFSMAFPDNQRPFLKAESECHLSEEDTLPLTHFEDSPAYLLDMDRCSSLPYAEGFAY
# In short: as §1
# HSF1 = HSF1 (Homo sapiens, UniProt Q00613 1-529); details: protein: recombinant; tags: N-terminal GST; chain copies: 3; dsDNA, one strand shown
# Chain of HSF1 (Q00613 whole entry): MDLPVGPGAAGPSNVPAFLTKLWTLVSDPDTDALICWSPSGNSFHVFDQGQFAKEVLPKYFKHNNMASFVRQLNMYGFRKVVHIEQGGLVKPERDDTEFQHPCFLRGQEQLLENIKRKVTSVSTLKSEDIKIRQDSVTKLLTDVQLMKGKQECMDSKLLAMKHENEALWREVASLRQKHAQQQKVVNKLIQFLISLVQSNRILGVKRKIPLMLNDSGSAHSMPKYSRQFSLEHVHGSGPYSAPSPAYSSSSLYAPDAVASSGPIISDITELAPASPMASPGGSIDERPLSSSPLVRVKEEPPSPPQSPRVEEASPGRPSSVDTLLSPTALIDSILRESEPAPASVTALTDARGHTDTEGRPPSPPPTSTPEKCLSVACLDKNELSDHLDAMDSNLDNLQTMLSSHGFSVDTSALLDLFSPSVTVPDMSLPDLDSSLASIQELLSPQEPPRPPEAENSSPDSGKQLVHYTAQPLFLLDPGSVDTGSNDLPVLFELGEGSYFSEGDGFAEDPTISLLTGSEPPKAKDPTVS
# In short: as §1
# SPIC = target: T2, SPIC (Homo sapiens, UniProt Q8N5J4 1-248); details: protein: recombinant; tags: N-terminal GST; dsDNA, one strand shown
# T2 sequence: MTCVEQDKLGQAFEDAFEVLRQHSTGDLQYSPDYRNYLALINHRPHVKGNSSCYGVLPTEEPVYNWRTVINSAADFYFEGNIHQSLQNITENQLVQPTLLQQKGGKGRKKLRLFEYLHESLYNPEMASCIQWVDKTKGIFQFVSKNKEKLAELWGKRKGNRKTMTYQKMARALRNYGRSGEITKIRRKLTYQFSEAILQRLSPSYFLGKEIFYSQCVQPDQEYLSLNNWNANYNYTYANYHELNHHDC
# In short: as §1
# ELF4 = ELF4 (Homo sapiens, UniProt Q99607 1-663); details: protein: recombinant; tags: N-terminal GST; dsDNA, one strand shown
# Chain of ELF4 (Q99607 whole entry): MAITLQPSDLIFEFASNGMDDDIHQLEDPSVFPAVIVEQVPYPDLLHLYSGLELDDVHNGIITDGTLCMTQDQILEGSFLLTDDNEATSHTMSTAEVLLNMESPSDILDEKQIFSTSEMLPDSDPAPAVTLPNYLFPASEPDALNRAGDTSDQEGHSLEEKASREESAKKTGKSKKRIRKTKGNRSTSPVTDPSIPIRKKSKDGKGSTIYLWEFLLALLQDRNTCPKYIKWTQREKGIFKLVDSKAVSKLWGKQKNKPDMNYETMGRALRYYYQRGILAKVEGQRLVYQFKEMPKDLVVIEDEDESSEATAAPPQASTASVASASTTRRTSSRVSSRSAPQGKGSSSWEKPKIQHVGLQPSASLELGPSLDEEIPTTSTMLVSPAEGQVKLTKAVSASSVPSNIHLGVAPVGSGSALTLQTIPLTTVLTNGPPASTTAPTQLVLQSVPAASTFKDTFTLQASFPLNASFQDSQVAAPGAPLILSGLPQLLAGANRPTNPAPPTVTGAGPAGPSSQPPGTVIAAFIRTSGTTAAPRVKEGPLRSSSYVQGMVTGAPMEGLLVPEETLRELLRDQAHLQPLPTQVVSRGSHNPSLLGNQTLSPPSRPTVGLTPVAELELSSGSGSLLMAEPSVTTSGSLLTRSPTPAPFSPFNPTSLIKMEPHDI
# In short: as §1
# ELK4 = target: T3, ELK4 (Homo sapiens, UniProt P28324-2 1-405); details: protein: recombinant; tags: N-terminal GST; dsDNA, one strand shown
# T3 sequence: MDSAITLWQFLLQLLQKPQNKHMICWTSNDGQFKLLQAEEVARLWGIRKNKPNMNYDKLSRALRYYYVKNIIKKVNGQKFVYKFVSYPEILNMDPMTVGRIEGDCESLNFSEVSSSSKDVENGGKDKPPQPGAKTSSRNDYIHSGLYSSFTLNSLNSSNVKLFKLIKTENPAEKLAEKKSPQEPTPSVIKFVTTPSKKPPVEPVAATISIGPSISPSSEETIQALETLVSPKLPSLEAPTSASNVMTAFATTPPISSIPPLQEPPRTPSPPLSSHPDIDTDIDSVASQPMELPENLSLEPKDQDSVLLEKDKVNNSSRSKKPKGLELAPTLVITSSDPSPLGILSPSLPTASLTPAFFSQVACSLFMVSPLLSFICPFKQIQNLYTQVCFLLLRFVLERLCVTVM
# In short: as §1
# ETV2 = target: T4, ETV2 (Homo sapiens, UniProt O00321 1-342); details: protein: recombinant; tags: N-terminal GST; dsDNA, one strand shown
# T4 sequence: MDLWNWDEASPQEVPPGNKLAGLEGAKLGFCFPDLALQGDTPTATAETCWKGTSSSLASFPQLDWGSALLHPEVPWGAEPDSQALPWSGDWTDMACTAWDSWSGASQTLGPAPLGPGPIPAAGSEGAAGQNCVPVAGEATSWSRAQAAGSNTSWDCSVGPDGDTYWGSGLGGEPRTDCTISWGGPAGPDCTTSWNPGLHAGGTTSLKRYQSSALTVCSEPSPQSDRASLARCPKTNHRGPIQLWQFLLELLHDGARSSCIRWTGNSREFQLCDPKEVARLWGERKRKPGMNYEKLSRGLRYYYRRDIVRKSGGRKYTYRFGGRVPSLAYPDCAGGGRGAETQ
# In short: as §1
# ELF3 = target: T5, ELF3 (Homo sapiens, UniProt P78545 1-371); details: protein: recombinant; tags: N-terminal GST; dsDNA, one strand shown
# T5 sequence: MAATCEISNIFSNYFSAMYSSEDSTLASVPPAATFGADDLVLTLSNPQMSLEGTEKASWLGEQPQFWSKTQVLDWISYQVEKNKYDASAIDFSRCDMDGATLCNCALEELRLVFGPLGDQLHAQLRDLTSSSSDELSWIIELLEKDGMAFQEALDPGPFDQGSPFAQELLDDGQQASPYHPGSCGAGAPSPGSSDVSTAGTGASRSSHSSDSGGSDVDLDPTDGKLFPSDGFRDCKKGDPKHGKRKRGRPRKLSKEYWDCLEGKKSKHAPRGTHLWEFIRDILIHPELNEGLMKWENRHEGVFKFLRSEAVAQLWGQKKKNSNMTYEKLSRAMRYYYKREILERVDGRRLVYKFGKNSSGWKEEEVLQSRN
# In short: as §1
# CRX = CRX (Homo sapiens, UniProt O43186 1-299); details: protein: recombinant; tags: N-terminal GST; dsDNA, one strand shown
# Chain of CRX (O43186 whole entry): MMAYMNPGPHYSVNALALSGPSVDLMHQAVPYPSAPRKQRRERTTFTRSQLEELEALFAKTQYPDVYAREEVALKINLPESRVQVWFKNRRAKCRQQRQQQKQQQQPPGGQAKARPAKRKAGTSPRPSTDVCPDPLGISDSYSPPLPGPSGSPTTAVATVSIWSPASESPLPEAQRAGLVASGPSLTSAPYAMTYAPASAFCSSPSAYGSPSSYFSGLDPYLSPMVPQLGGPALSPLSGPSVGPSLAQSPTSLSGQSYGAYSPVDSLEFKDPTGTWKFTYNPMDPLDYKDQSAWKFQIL
# In short: as §1
# ETV1 = ETV1 (Homo sapiens, UniProt P50549 1-477); details: protein: recombinant; tags: N-terminal GST; dsDNA, one strand shown
# Chain of ETV1 (P50549 whole entry): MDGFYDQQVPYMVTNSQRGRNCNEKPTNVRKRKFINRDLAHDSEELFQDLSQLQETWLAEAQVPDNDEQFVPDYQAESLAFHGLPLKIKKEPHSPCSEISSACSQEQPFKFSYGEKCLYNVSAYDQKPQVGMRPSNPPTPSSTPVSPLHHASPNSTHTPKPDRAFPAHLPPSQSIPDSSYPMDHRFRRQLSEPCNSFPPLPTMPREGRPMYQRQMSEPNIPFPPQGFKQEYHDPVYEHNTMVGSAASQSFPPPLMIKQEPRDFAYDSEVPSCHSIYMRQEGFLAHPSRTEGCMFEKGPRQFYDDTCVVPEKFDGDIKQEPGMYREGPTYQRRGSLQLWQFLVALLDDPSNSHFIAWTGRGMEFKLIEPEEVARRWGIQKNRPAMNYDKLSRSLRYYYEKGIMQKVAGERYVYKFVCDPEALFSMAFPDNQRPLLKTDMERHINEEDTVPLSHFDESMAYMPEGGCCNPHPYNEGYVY
# In short: as §1
# ERF = target: T6, ERF (Homo sapiens, UniProt P50548 1-548); details: protein: recombinant; tags: N-terminal GST; dsDNA, one strand shown
# T6 sequence: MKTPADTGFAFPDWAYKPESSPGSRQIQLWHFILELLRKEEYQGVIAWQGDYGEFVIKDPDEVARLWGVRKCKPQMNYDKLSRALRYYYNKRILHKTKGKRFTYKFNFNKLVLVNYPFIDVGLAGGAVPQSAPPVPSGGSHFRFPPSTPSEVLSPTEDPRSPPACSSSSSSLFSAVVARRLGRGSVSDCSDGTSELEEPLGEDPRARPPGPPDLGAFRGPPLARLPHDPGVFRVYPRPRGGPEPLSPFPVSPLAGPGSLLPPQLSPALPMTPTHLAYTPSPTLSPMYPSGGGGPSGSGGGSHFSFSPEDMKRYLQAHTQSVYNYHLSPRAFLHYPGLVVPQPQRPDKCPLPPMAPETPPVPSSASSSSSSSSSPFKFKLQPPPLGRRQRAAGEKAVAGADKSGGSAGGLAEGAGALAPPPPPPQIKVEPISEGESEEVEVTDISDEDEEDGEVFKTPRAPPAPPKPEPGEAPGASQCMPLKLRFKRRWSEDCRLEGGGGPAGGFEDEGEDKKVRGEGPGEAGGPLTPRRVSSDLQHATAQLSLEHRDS
# In short: as §1
# ETV3L = target: T7, ETV3L (Homo sapiens, UniProt Q6ZN32 1-361); details: protein: recombinant; tags: N-terminal GST; dsDNA, one strand shown
# T7 sequence: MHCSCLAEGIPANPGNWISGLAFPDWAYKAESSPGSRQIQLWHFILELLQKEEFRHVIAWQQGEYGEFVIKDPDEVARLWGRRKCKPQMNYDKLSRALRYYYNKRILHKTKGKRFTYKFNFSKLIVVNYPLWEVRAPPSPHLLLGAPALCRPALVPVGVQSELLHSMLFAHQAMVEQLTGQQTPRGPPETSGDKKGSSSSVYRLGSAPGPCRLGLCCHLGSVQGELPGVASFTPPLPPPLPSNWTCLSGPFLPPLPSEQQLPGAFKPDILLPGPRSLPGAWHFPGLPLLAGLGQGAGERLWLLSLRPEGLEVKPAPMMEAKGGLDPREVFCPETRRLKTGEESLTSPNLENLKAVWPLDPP
# In short: as §1
# ETS2 = target: T8, ETS2 (Homo sapiens, UniProt P15036 1-469); details: protein: recombinant; tags: N-terminal GST; dsDNA, one strand shown
# T8 sequence: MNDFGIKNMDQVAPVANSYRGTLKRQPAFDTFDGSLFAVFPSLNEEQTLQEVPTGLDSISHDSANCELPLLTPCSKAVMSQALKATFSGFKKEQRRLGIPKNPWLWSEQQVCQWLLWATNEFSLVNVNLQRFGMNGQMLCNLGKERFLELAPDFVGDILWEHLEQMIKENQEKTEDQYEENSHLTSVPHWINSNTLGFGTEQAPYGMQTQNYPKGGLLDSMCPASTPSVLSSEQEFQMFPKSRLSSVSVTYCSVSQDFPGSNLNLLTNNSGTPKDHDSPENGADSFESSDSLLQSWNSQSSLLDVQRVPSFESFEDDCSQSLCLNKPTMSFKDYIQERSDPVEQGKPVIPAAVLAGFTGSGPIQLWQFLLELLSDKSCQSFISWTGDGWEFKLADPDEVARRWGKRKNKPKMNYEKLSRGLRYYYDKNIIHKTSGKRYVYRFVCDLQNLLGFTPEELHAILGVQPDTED
# In short: as §1
# SPDEF = target: T9, SPDEF (Homo sapiens, UniProt O95238 1-335); details: protein: recombinant; tags: N-terminal GST; dsDNA, one strand shown
# T9 sequence: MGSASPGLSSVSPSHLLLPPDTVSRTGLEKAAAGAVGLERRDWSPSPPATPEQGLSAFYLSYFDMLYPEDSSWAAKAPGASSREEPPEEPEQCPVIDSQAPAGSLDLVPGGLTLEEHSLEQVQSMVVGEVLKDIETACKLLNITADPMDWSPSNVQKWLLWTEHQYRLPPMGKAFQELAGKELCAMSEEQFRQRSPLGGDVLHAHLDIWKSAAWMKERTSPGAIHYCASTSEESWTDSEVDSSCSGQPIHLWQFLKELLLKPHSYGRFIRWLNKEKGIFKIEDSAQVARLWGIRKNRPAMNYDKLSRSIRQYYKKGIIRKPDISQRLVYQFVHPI
# In short: as §1
# ETV7 = target: T10, ETV7 (Homo sapiens, UniProt Q9Y603 1-341); details: protein: recombinant; tags: N-terminal GST; dsDNA, one strand shown
# T10 sequence: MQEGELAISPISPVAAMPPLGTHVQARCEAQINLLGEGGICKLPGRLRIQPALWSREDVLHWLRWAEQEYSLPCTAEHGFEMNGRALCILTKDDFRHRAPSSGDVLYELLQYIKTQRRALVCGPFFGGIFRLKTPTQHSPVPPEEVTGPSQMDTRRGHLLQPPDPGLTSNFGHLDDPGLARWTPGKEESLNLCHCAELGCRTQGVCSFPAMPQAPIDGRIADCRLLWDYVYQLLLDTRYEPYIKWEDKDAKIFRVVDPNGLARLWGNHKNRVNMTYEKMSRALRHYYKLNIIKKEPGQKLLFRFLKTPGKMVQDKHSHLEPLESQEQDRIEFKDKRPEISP
# In short: as §1
# ELF5 = target: T11, ELF5 (Homo sapiens, UniProt Q9UKW6-2 1-255); details: protein: recombinant; tags: N-terminal GST; dsDNA, one strand shown
# T11 sequence: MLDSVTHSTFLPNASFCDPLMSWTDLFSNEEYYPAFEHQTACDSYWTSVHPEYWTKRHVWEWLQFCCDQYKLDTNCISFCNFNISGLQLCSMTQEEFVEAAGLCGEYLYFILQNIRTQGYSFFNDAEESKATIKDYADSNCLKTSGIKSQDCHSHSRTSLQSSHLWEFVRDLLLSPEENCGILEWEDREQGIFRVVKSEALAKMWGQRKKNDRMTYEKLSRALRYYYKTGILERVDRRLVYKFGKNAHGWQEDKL
# In short: as §1
# ETV3 = target: T12, ETV3 (Homo sapiens, UniProt P41162-2 1-143); details: protein: recombinant; tags: N-terminal GST; dsDNA, one strand shown
# T12 sequence: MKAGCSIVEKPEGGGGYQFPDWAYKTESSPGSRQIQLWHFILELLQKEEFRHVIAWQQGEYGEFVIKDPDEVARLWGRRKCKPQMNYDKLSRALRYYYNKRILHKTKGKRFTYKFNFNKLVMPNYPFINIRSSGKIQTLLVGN
# In short: as §1
# ETV6 = ETV6 (Homo sapiens, UniProt P41212 1-452); details: protein: recombinant; tags: N-terminal GST; dsDNA, one strand shown
# Chain of ETV6 (P41212 whole entry): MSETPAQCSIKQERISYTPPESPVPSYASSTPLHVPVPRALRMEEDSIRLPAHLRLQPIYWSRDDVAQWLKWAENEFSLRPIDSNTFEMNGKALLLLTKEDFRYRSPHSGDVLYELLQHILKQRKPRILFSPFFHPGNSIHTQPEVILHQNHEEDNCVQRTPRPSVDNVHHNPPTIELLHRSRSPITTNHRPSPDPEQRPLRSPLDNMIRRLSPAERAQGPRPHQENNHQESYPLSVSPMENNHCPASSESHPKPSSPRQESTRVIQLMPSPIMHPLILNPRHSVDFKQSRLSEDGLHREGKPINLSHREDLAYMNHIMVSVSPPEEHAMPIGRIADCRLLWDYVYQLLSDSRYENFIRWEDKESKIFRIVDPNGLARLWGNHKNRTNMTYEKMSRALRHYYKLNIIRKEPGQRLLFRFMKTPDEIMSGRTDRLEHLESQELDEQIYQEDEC
# In short: as §1
sequence,measurement,setting,value
AACCTG,binding signal,FEV,"1.2 fold enrichment (6-mer frequency, TF over GST control)"
same,binding signal,ETV5,"1.16 fold enrichment (6-mer frequency, TF over GST control)"
same,binding signal,HSF1,"1.03 fold enrichment (6-mer frequency, TF over GST control)"
same,binding signal,SPIC,"1.04 fold enrichment (6-mer frequency, TF over GST control)"
same,binding signal,ELF4,"1.25 fold enrichment (6-mer frequency, TF over GST control)"
same,binding signal,ELK4,"1.3 fold enrichment (6-mer frequency, TF over GST control)"
same,binding signal,ETV2,"1.16 fold enrichment (6-mer frequency, TF over GST control)"
same,binding signal,ELF3,"1.12 fold enrichment (6-mer frequency, TF over GST control)"
same,binding signal,CRX,"1.1 fold enrichment (6-mer frequency, TF over GST control)"
same,binding signal,ETV1,"1.14 fold enrichment (6-mer frequency, TF over GST control)"
same,binding signal,ERF,"1.17 fold enrichment (6-mer frequency, TF over GST control)"
same,binding signal,ETV3L,"1.08 fold enrichment (6-mer frequency, TF over GST control)"
same,binding signal,ETS2,"1.27 fold enrichment (6-mer frequency, TF over GST control)"
same,binding signal,SPDEF,"1.13 fold enrichment (6-mer frequency, TF over GST control)"
same,binding signal,ETV7,"1.21 fold enrichment (6-mer frequency, TF over GST control)"
same,binding signal,ELF5,"1.16 fold enrichment (6-mer frequency, TF over GST control)"
same,binding signal,ETV3,"1.2 fold enrichment (6-mer frequency, TF over GST control)"
same,binding signal,ETV6,"1.14 fold enrichment (6-mer frequency, TF over GST control)"
